Bioassay records (PubChem BioAssay)
Compounds with a hit are over-represented: about 11% of the library has one in this group of screens.
HCV inhibitor = HCV inhibition. Huh7.5.1 HCVcc-Cre infection, luciferase reporter, 44 h. Potency, µM (doses to about 41.8 µM), inactives show at the highest dose activity change, negative = inhibition, most hits filed as inhibitors. 3.4% of 340,000 active; also: % is scaled to controls: 0 for no effect and ±100 for the full control effect
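A cell-based infection assay in which seeded cells (1,000 per well) receive test compound after 4 h, are inoculated with HCVcc-Cre at approximately 0.5 moi, and are incubated 44 h before luminescence detection.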
Pf growth 96h = P. falciparum growth inhibition at 96 hours; Potency, µM (top dose mostly 28.7 µM), inactives show at the highest dose activity change, negative = inhibition, actives largely listed as inhibitors; 6.9% of 320,000 active; P. falciparum luciferase reporter growth, 96 h; also: % is scaled to controls: 0 for no effect and ±100 for the full control effect
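Readout is luminescence from an integrated firefly luciferase in P. falciparum. Red cells, 2% hematocrit and 0.05% parasitemia final, were cultured with compound through two parasite generations (96 hours) at 37 C, 5% CO2.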
Vaccinia mCherry = inhibitors of vaccinia virus infection (mCherry reporter signal) | Vaccinia virus mCherry reporter infection, fluorescence | Potency, µM (series often up to 36.5 µM), for inactives: at the top dose activity change, negative = inhibition, usual class: inhibitors | 0.63% of 310,000 active | AID 720579; calls by dose curve; tested in A549 cells; also: % is scaled to controls: 0 for no effect and ±100 for the full control effect; nearly all actives have a fitted effect of over 35% in size
Vaccinia Venus = inhibitors of vaccinia virus (Venus reporter); Vaccinia virus Venus reporter expression, fluorescence; Potency, µM (highest dose often 36.5 µM), without a hit: top-dose activity change, negative = inhibition, most hits filed as inhibitors; 0.46% of 330,000 active; AID 720580; calls by dose curve; tested in A549 cells; also: % is scaled to controls: 0 for no effect and ±100 for the full control effect; nearly all actives have a fitted effect of over 30% in size
NS1 inh = blocks influenza NS1 protein function | Potency, µM (titrated, usually from 46.1 µM), inactives show top-dose activity, positive = more growth | 0.4% of 270,000 active | AID 2326; calls by dose curve; also: actives are rising curves; nearly all actives have a fitted effect of over 50% in size
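In this qHTS, NS1 from influenza A is expressed in budding yeast, where it slows growth. Cells are switched from glucose to 2% galactose medium (pH 6.0, -URA), treated with compound, and growth recovery is read at OD600.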
Pf growth 48h = P. falciparum growth inhibition at 48 hours (one generation) | P. falciparum luciferase growth in erythrocytes, 48 h | Potency, µM (top dose mostly 28.7 µM), for the others: top-dose activity change, negative = inhibition, actives largely listed as inhibitors | 5.9% of 310,000 active | AID 504832; also: % is scaled to controls: 0 for no effect and ±100 for the full control effect
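In quantitative HTS format, infected erythrocytes bearing luciferase-reporter parasites were treated for a single generation at 37 C. Luminescence after adding detection reagent served as the growth measure.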
The depositor's hits bear a star; i = inactive; ? = inconclusive; . = no result shown; [ ] = remark or other dose. Unless noted, calls follow the shape of the dose curve; as a rule, active = well fitted inhibition curve with a large enough effect; inconclusive = small, poorly fitted or top-dose-only effect, or another doubt; inactive = no such curve, though single readings can be large or run the other way. Potency is read from the fitted curve at half-maximal effect.

SMILES | HCV inhibitor | Pf growth 96h | Vaccinia mCherry | Vaccinia Venus | NS1 inh | Pf growth 48h
Brc1ccccc1CNCCc1ccc2c(c1)OCO2 | -4.7% | 11.7µM* | i | -14.9% | -11.0% | 57.9%
Cc1nc(-c2ccccc2)sc1-c1n[nH]c(=S)n1C | 8.0% | ? | . | . | -4.8% | 31.5%
COCCn1nnnc1C(c1cc2c(C)cc(C)cc2[nH]c1=O)N1CCCCCC1 (stereo not drawn) | -7.2% | 7.2% | -5.7% | -15.2% | 6.5% | 11.7µM*
O=c1[nH]c(=O)n(C2C[C@H](O)[C@@H](CO)O2)cc1C(F)(F)F (stereo partly drawn) | -1.3% | -1.2% | 0.501µM* | ? | . | -1.2%
CCOC(=O)C1CCN(Cc2ccc(OC)c(OCc3ccccc3)c2)CC1 | ? | 11.7µM* | . | . | -4.1% | 29.7%
COc1ccc(CNC(=O)Cc2c[nH]c3ccccc23)cc1OC | 10.3% | 30.0% | . | . | 8.9% | 16.7%
CCOCCCNC(=O)C(c1ccc(C)cc1)N(Cc1ccc2c(c1)OCO2)C(=O)c1ccccc1O (stereo not drawn) | . | . | -9.8% | -12.9% | . | .
O=C(Nc1cccc(S(=O)(=O)NC2=NCCCCC2)c1)c1cc(-c2ccncc2)nc2ccccc12 | ? | 11.7µM* | -11.5% | -16.0% | . | ?
COc1ccccc1N1CCN(C(=O)C(Cc2ccccc2)NC(=O)C2CCCCC2)CC1 (stereo not drawn) | ? | 0.0% | . | . | -7.1% | 10.4µM*
CCCCCCNC(=O)N[C@@H](Cc1ccc(O)cc1)C(=O)NCCC[C@H]1CN2C(=NC[C@H]2C)N1CC1CCC1 | 1.4%[8.37 µM] | 3.29µM* | -11.2% | 4.1% | 4.7% | 9.28µM*
O=C(NCCCN1CCCC1=O)c1cc2ccccc2o1 | 16.3% | 8.8% | . | . | . | 24.2%
O=C(CNc1cccc(S(=O)(=O)N2CCCCC2)c1)Nc1ccc(C(F)(F)F)cc1 | . | . | -22.9% | ? | . | .
CCCCNC(=S)N/N=C/c1cccc(OCC)c1O | ? | 1.47µM* | ? | -3.0% | -7.7% | ?
CCOC(=O)c1nc2ccccc2c(=O)[nH]1 | ? | 44.5% | -8.2% | -15.8% | -2.8% | 51.1%
COc1ccc(-c2cc(-c3nnc(COC(=O)c4ccc(O)cc4)o3)c3ccccc3n2)cc1OC | ? | ? | -2.4% | -15.6% | 8.5% | 9.28µM*
Cc1ccc(OCC(=O)NNC(=O)C2CSC3(C)CCC(=O)N23)cc1C (stereo not drawn) | 29.4% | 46.9% | -14.2% | -12.8% | . | 0.5%
COC(C(=O)Nc1ccnn1C1CCN(Cc2cnn(C)c2)CC1)c1ccccc1 (stereo not drawn) | 19.0% | -7.5% | -9.8% | -7.9% | 13.4% | -3.3%
CCOc1ccc(C(=O)CN2C(=O)NC3(CCCc4ccccc43)C2=O)cc1 (stereo not drawn) | . | . | -9.7% | -23.1% | . | .
CCCCCOc1ccc(/C=c2\sc3ncnn3c2=O)cc1 | . | -10.1% | . | . | -2.4% | 27.2%
CC(C)COc1cccc(-c2cc(C(=O)Nc3ccon3)c3ccccc3n2)c1 | ? | -7.9% | -19.1% | -16.9% | 22.1% | 2.08µM*
Cc1noc(C)c1S(=O)(=O)Nc1ccc2c(c1)C(=O)N([C@H](C)CO)C[C@H](C)[C@@H](CN(C)C(=O)NC(C)C)O2 | ? | . | i | -11.6% | . | .
CC(C)(C)NC(=O)C(c1cccs1)N(Cc1ccc(F)cc1)C(=O)c1csnn1 (stereo not drawn) | -10.5% | 33.2% | -7.5% | -1.9% | -9.3% | 9.28µM*
O=C1C=CC(=C(c2ccc(O)cc2)c2ccc(O)cc2)C=C1 | 10µM* | 7.38µM* | -26.8% | 1.8% | . | 7.38µM*
Cc1ccccc1Nc1c(C)c(C)nc2ncnn12 | 11.2µM* | ? | -14.0% | -4.7% | 0.3% | 25.3%
CCCC1(C(=O)OCC)NC(c2ccc(N(C)C)cc2)C2C(=O)N(c3ccccc3)C(=O)C21 (stereo not drawn) | 7.6% | . | -13.3% | -3.6% | -1.2% | ?
SMILES | HCV inhibitor | Pf growth 96h | Vaccinia mCherry | Vaccinia Venus | NS1 inh | Pf growth 48h
O=C(/C=C/c1ccncc1)c1cc(Cl)ccc1O | 9.7% | 9.28µM* | -11.6% | 15.6% | 2.1% | ?
CC(=O)COc1ccc2cc(-c3ccccc3)c(=O)oc2c1 | -25.4% | 6.4% | -6.4% | -12.3% | 7.5% | 467.5%
O=C(Cc1ccccc1)Nc1cc(C(=O)c2ccccc2)ccc1N1CCOCC1 | ? | 5.22µM* | . | . | -48.1% | .
Clc1ccc(CN2CCN(c3ncnc4scc(-c5cccs5)c34)CC2)cc1 | ? | 13.1µM* | . | . | -16.4% | .
Cc1ccc(/C(N)=N/OC(=O)N2CCOCC2)cc1 | ? | 1.04µM* | -20.1% | -25.1% | -6.4% | ?
CO[C@@H]1/C=C\O[C@]2(C)Oc3c(C)c(O)c4c(O)c(c(CN5CCN(C)CC5)c(O)c4c3C2=O)NC(=O)/C(C)=C\C=C[C@@H](C)[C@@H](O)[C@H](C)[C@@H](O)C(C)[C@H](OC(C)=O)[C@@H]1C (stereo partly drawn) | . | . | . | . | -19.1% | .
O=S(=O)(c1ccc(Cl)cc1)N1CCC(O)(CN2CCN(Cc3ccccc3)CC2)CC1 | 12.6µM* | 6.1% | ? | ? | . | -26.2%
CCCCCC(N)=O | 5.1% | 47.7% | -9.6% | -4.2% | . | 12.0%
CSCCC(C(=O)OCC(=O)c1ccc(C)c(C)c1)N1C(=O)c2ccccc2C1=O (stereo not drawn) | -5.3% | 2.5% | i | -22.1% | -11.3% | -1.7%
COc1cccc(CNCc2ccccc2Br)c1OC | ? | 9.28µM* | -8.3% | -23.9% | -7.8% | 2.6%
Cc1ccc(CN(C(=O)c2csnn2)C(C(=O)NC2CCCC2)c2ccc(C)o2)cc1 (stereo not drawn) | -17.8% | -15.6% | -8.0% | 4.0% | -4.7% | 14.7µM*
O=C(NC1CC1)C1CC(=O)N(c2ccc(F)cc2)C1 (stereo not drawn) | 5.9% | 33.4% | 3.7% | 1.7% | 4.2% | 7.8%
COc1ccc(OS(=O)(=O)c2ccc(N3C(=O)CCC3=O)cc2)cc1 | 8.0% | 47.5% | i | -9.0% | 9.9% | 27.6%
COCC(=O)c1[nH]c2ccccc2c1C | 2.4% | 3.7µM* | -12.9% | -5.7% | -46.8% | 1.0%
COc1cc(-c2noc(C)c2C(=O)NCCc2c[nH]c3ccccc23)cc(OC)c1OC | ? | 14.7µM* | -29.5% | -22.5% | 1.9% | ?
CCn1c(SCc2nc3ccccc3s2)nc2cc(S(=O)(=O)N3CCOCC3)ccc21 | -31.7% | . | -11.6% | -3.7% | 13.9% | .
COc1ccc([C@H]2C[C@H](O)[C@@H](n3cc(-c4ccc(F)cc4)nn3)CN2Cc2cccs2)cc1 | . | . | 10µM* | 10µM* | . | .
O=c1c2cccnc2[nH]c(=S)n1CCCN1CCN(c2ccc(F)cc2)CC1 | -5.4% | . | . | . | -8.1% | 8.0%
CCCCC(=O)NCCc1cc2ccc(OC)cc2[nH]c1=O | 0.7% | -0.3% | -15.3% | -16.7% | 0.6% | -28.2%
COc1ccc(NC(=O)c2cc3ccccc3[nH]2)cc1 | 17.5% | 113.5% | . | . | -14.5% | 131.3%
